Key:
[1] = molecular target: T1, Ephrin type-B receptor 2 (Homo sapiens) (UniProt P29323); details: at 1 µM
T1 sequence (whole entry): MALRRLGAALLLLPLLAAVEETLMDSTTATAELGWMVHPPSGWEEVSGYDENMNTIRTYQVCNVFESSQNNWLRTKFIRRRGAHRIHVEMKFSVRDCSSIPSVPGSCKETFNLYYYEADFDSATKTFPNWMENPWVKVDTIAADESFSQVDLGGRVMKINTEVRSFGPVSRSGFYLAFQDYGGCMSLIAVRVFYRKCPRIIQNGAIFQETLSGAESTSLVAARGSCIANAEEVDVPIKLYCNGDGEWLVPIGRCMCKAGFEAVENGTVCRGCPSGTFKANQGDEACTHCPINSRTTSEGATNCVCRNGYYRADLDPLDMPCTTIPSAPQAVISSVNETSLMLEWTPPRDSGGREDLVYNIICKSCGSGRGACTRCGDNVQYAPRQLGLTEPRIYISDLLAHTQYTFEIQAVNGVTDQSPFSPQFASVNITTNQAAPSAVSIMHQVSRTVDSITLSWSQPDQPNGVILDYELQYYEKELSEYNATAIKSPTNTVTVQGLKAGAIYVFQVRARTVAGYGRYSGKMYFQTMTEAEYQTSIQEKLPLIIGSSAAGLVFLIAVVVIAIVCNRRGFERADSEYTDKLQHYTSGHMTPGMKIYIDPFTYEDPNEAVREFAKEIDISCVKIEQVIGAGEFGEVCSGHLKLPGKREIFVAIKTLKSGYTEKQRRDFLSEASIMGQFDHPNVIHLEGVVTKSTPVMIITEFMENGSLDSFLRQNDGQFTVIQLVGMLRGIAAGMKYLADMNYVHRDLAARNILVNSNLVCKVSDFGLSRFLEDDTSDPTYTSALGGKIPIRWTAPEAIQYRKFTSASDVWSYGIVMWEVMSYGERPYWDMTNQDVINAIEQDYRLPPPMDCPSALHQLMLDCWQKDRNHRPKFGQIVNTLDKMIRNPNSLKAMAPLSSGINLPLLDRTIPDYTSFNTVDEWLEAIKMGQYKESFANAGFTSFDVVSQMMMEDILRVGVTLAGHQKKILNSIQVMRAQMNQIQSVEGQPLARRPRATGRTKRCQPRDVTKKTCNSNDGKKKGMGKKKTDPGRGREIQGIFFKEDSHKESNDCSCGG

[2] = molecular target: T2, Ephrin type-B receptor 3 (Homo sapiens) (UniProt P54753); details: at 0.1 µM
T2 sequence (whole entry): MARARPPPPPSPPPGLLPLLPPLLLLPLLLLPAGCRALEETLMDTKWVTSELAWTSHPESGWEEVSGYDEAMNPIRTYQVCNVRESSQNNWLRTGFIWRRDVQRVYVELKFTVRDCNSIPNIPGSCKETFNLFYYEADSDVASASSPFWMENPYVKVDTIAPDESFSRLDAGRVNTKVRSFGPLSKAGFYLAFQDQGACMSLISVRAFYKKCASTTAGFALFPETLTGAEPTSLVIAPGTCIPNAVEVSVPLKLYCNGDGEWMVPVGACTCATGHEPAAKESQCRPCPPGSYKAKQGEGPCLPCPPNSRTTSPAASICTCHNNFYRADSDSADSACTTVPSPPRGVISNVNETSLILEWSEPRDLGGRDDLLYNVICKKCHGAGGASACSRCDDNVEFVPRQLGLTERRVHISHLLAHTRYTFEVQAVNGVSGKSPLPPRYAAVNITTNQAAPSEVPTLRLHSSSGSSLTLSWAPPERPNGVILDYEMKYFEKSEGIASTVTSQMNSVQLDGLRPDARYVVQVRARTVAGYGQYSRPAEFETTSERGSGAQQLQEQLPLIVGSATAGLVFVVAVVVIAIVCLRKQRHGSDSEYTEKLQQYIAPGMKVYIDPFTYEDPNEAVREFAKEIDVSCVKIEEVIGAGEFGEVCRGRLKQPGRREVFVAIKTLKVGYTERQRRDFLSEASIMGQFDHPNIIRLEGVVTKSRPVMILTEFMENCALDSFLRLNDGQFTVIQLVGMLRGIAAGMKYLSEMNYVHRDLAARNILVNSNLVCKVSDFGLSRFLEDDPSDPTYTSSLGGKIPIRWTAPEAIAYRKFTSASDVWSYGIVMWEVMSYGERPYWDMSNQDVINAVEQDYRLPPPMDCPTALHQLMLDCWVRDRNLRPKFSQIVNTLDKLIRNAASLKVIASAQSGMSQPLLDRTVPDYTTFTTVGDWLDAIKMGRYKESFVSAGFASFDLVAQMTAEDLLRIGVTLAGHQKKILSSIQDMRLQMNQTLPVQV

[3] = molecular target: T2, Ephrin type-B receptor 3 (Homo sapiens); details: at 1 µM
[4] = molecular target: T3, Ephrin type-B receptor 4 (Homo sapiens) (UniProt P54760); details: at 0.1 µM
T3 sequence (whole entry): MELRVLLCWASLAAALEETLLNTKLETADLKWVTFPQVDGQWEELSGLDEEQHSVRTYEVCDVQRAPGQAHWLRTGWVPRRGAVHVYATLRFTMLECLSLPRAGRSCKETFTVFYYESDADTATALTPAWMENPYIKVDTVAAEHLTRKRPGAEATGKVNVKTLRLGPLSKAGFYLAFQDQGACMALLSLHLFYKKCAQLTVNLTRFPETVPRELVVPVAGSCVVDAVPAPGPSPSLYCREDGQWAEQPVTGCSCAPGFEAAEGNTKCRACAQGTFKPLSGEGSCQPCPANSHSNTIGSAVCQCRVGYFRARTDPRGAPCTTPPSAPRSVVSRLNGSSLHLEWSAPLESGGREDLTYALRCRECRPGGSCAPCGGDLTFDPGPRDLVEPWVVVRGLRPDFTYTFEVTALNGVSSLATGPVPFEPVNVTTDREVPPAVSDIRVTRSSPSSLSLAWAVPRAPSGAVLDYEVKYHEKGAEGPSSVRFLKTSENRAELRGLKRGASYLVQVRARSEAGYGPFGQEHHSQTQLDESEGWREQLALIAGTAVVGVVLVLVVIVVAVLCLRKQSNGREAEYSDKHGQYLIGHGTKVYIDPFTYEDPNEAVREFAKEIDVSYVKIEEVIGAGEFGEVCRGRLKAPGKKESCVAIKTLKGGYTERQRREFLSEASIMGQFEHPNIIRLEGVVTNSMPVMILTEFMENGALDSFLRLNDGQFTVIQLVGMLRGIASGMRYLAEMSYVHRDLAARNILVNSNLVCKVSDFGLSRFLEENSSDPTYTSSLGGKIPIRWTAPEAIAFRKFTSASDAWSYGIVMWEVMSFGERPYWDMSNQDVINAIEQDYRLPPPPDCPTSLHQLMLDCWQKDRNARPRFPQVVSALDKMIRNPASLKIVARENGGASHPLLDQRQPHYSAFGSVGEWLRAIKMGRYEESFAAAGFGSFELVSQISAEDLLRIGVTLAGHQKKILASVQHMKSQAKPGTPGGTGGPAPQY

[5] = molecular target: T3, Ephrin type-B receptor 4 (Homo sapiens); details: at 1 µM
[6] = molecular target: Receptor tyrosine-protein kinase erbB-2 (Homo sapiens) (UniProt P04626); details: at 0.1 µM
[7] = molecular target: Receptor tyrosine-protein kinase erbB-2 (Homo sapiens) (UniProt P04626); details: at 1 µM
[8] = molecular target: Receptor tyrosine-protein kinase erbB-4 (Homo sapiens) (UniProt Q15303); details: at 0.1 µM
[9] = molecular target: Receptor tyrosine-protein kinase erbB-4 (Homo sapiens) (UniProt Q15303); details: at 1 µM
[10] = molecular target: Tyrosine-protein kinase Fer (Homo sapiens) (UniProt P16591); details: at 0.1 µM
[11] = molecular target: Tyrosine-protein kinase Fer (Homo sapiens) (UniProt P16591); details: at 1 µM
[12] = molecular target: Tyrosine-protein kinase Fes/Fps (Homo sapiens) (UniProt P07332); details: at 0.1 µM
[13] = molecular target: Tyrosine-protein kinase Fes/Fps (Homo sapiens) (UniProt P07332); details: at 1 µM
[14] = molecular target: Fibroblast growth factor receptor 1 (Homo sapiens) (UniProt P11362); details: at 0.1 µM
[15] = molecular target: Fibroblast growth factor receptor 1 (Homo sapiens) (UniProt P11362); details: at 1 µM
[16] = molecular target: Fibroblast growth factor receptor 2 (Homo sapiens) (UniProt P21802); details: at 0.1 µM
[17] = molecular target: Fibroblast growth factor receptor 2 (Homo sapiens) (UniProt P21802); details: at 1 µM
[18] = molecular target: Fibroblast growth factor receptor 3 (Homo sapiens) (UniProt P22607); details: at 0.1 µM
[19] = molecular target: Fibroblast growth factor receptor 3 (Homo sapiens) (UniProt P22607); details: at 1 µM
[20] = molecular target: Fibroblast growth factor receptor 4 (Homo sapiens) (UniProt P22455); details: at 0.1 µM;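 note: values are mean percent inhibition of FGFR4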
Fibroblast growth factor receptor 4 (Homo sapiens), sequence (P22455 22-802 limits assumed): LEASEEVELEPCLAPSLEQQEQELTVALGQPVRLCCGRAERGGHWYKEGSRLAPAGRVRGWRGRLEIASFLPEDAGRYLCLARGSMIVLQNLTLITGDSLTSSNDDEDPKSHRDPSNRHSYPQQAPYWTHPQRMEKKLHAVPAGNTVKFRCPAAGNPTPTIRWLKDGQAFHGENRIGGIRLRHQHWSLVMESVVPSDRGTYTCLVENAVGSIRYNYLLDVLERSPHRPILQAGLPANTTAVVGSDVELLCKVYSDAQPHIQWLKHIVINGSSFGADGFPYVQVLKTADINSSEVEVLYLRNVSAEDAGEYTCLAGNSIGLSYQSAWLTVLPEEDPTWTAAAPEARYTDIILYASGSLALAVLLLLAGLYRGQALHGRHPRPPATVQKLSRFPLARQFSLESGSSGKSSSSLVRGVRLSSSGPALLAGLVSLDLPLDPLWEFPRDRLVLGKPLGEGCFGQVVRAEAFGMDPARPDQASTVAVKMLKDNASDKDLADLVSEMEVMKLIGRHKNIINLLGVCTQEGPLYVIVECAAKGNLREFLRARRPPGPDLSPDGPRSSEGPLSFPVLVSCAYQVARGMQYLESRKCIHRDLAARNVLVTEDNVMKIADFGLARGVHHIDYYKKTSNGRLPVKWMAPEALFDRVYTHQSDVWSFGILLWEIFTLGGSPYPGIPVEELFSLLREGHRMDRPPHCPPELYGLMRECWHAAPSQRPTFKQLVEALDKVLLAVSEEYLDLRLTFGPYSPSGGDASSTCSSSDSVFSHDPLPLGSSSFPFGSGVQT

Fibroblast growth factor receptor 1 (Homo sapiens), sequence (P11362 22-822 limits assumed): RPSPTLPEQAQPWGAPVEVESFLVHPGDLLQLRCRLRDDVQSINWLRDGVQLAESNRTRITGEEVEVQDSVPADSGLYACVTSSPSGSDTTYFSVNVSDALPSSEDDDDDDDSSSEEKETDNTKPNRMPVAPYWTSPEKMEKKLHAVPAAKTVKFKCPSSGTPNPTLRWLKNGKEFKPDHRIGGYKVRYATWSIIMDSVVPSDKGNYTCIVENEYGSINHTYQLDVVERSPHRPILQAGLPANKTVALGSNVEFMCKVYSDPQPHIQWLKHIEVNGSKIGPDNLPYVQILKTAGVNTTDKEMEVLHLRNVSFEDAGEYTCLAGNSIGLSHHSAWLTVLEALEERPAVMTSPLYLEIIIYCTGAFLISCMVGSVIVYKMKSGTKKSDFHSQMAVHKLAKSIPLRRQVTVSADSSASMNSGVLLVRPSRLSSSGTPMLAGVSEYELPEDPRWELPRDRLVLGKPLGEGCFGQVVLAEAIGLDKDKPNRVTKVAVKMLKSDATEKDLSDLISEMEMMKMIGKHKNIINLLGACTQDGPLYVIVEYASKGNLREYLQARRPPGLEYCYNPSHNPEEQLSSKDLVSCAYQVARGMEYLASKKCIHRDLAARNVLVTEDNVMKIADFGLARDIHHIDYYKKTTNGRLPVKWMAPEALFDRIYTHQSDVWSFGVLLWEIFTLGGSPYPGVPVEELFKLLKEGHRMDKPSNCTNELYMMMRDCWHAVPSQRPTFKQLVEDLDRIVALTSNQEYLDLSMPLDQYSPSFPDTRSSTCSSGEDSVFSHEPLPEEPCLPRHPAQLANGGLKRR
Receptor tyrosine-protein kinase erbB-2 (Homo sapiens), sequence (P04626 whole entry): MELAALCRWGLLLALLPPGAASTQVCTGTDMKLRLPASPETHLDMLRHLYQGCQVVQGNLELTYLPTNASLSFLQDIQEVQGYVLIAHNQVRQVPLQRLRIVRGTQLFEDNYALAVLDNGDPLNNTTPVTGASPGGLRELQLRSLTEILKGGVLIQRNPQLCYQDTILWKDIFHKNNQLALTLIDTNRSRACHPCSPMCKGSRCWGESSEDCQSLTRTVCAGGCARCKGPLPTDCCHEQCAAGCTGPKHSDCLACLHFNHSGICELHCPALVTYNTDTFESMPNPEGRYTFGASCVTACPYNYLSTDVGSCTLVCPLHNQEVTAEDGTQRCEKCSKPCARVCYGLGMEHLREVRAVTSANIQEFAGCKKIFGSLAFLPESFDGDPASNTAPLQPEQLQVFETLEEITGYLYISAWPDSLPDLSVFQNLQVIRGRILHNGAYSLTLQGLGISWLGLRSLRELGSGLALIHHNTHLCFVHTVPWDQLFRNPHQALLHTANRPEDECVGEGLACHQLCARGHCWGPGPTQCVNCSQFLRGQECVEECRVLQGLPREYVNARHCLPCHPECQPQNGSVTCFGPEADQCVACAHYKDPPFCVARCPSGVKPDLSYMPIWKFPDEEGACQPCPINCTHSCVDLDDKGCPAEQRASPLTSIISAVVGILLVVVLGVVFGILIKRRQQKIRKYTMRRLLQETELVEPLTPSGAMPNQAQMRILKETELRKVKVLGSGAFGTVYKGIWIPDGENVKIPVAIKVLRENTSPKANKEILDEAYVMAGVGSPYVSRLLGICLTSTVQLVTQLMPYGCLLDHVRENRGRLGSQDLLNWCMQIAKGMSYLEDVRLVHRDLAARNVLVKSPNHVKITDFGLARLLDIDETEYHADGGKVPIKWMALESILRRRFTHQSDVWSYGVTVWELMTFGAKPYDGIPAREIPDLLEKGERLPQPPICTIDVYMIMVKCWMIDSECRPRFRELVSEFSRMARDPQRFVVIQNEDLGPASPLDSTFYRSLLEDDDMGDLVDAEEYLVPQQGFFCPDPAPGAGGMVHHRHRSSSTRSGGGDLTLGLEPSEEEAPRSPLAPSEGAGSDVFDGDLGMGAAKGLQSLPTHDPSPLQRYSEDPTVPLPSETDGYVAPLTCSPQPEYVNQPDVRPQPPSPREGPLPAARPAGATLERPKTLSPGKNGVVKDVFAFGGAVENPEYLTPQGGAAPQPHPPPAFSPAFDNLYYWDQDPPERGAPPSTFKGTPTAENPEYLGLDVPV
Fibroblast growth factor receptor 2 (Homo sapiens), sequence (P21802 22-821 limits assumed): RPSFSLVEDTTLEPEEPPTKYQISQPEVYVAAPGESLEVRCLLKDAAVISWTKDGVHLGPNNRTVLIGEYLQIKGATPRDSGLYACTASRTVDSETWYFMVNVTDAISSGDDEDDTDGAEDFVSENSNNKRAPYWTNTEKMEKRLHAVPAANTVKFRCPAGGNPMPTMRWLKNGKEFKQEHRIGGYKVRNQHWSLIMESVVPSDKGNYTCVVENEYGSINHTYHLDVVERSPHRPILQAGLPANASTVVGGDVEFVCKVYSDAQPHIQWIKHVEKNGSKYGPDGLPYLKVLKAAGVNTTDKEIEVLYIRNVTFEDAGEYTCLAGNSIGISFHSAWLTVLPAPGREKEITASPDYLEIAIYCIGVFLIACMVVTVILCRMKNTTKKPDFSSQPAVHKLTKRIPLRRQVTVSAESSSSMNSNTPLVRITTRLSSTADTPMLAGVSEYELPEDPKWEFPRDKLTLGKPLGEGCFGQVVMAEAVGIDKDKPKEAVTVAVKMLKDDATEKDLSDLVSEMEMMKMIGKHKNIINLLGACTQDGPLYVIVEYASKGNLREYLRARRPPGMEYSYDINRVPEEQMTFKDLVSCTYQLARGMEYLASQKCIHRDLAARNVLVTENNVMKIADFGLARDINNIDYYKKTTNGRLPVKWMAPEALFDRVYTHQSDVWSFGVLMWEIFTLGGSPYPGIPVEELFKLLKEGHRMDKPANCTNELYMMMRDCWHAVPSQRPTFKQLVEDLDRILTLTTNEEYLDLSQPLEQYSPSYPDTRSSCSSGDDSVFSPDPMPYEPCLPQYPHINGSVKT
Tyrosine-protein kinase Fer (Homo sapiens), sequence (P16591 whole entry, looked up): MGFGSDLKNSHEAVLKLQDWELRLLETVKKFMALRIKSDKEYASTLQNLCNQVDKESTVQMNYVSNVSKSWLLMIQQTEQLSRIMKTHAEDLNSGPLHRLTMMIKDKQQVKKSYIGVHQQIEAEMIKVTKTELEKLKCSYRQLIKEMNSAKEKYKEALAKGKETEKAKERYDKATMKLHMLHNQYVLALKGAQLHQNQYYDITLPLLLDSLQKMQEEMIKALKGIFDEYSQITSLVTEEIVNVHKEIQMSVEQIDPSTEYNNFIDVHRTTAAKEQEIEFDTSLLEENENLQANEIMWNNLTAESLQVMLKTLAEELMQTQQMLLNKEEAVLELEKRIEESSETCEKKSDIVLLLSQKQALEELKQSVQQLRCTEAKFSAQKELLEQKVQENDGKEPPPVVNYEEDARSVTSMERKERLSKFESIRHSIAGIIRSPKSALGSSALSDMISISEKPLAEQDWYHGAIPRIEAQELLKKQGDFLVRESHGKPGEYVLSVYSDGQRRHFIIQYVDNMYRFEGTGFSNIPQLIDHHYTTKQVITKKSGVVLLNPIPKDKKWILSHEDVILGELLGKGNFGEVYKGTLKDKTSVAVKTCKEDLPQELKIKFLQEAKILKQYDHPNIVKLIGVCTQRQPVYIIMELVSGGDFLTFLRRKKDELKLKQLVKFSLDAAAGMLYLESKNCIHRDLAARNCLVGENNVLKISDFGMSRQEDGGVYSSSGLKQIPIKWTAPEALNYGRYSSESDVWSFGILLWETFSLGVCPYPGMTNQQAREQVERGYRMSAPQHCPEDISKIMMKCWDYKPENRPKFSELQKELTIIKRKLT

Row | Structure (SMILES) | inhibition [1] [%] | inhibition [2] [%] | inhibition [3] [%] | inhibition [4] [%] | inhibition [5] [%] | inhibition [6] [%] | inhibition [7] [%] | inhibition [8] [%] | inhibition [9] [%] | inhibition [10] [%] | inhibition [11] [%] | inhibition [12] [%] | inhibition [13] [%] | inhibition [14] [%] | inhibition [15] [%] | inhibition [16] [%] | inhibition [17] [%] | inhibition [18] [%] | inhibition [19] [%] | inhibition [20] [%]
1 | NC(=O)c1sc(-n2cnc3ccc(C(F)(F)F)cc32)cc1OCc1ccccc1Br | 7.8 | 7.23 | 4.9 | -1.54 | 0.48 | 1.83 | 1.49 | 6.27 | 10.9 | 2.63 | 2.2 | 1.79 | 2.43 | 4.99 | 5.11 | 4.53 | 4.28 | 5.08 | 3.54 | 4.08
2 | NS(=O)(=O)c1ccc(Nc2ncc(-c3ccccc3)o2)cc1 | 7.75 | 4.17 | 3.33 | 2.27 | 1.72 | 2.57 | 2.77 | 8.79 | 10.5 | 2.73 | 4.95 | 2.8 | 4.88 | 6.58 | 8.69 | 7.74 | 16.1 | 7.08 | 11.2 | 2.06
3 | CNC(=O)c1cncc(/C=C/c2ccccc2Cl)c1 | 8.47 | -1.27 | 1.05 | -0.2 | 4.63 | 0.54 | 5.61 | 3.2 | 8.96 | 2.91 | 3.78 | 0.21 | 0.02 | -1 | -1.84 | -1.98 | 4.23 | 0.84 | 1.98 | 1.47
4 | COc1cc(N2CCN(C(C)C)CC2)ccc1Nc1nc(Nc2ccc(F)cc2C(N)=O)c2cc[nH]c2n1 | 1.15 | 2.78 | 2.03 | 1.77 | 1.31 | 2.4 | 3.8 | 35.2 | 76.8 | 62.8 | 82.8 | 39.9 | 81.7 | 6.98 | 2.33 | 7.72 | 3.84 | 7.85 | 3.24 | 4.7
5 | COc1cc(Nc2nccc(Nc3ccc4c(C)n[nH]c4c3)n2)cc(OC)c1OC | 65.5 | 2.52 | 0.24 | 11.2 | 54.8 | -1.05 | 0.32 | 11.9 | 27.6 | 6.42 | 36.1 | 3.05 | 10.6 | 5.2 | 24.8 | 7.33 | 39.8 | 8.22 | 30.5 | 2.39
6 | Nc1ncc(-c2cccc(S(N)(=O)=O)c2)c2scc(-c3ccc(F)c(Cl)c3)c12 | 88.7 | 9.18 | 22 | 49.3 | 87.1 | 4.06 | 6.32 | 13.2 | 29.6 | 5.25 | 30 | 4 | 7.1 | 2.01 | 16.1 | 8.86 | 32.8 | 6.12 | 23.3 | 2.27
7 | O=C(Nc1n[nH]c2cc(-c3ccc(F)cc3)ccc12)C1CC1 | 7.07 | 5.69 | 1.87 | 1.47 | 2.87 | 1.75 | -0.76 | 6.81 | 11.6 | 5.3 | 1.55 | 1.98 | 2.43 | 3.72 | 5.84 | 1.37 | 3.08 | 4.83 | 3.2 | -1.21
